Drawing on ChEMBL document CHEMBL3988442, “University of Dundee, Small-Polar-MMV Screening Library” (2021), this text covers Percent Effect for 69 compounds.

In all, about 69,000 compounds went through this assay and about 420 (0.61%) showed an effect of 50% or more. This excerpt belongs to a sample that is enriched for strong results.

The target in the assay is T1, Histidine--tRNA ligase (Leishmania infantum) (UniProt A4I591).
T1 sequence (whole entry): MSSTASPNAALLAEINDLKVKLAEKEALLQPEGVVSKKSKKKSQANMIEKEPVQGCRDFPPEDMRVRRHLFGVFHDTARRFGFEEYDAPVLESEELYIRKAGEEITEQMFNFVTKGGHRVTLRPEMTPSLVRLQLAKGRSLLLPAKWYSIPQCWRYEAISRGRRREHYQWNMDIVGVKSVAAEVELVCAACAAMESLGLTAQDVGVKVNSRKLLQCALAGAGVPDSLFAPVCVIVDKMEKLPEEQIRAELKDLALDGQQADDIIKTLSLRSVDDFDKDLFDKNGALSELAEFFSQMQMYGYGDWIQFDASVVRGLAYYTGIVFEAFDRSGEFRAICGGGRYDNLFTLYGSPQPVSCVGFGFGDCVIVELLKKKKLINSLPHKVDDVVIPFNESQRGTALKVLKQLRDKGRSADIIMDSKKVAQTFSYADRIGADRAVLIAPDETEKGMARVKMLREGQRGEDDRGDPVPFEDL
The experiment in a line: Leishmania infantum Histidine tRNA synthetase (LdHisRS). The format is functional. Further details: scale not given: in the data most compounds retested in dose-response had high values. Conditions: 30 µM.
For the compound `COc1ccc(CN2CCO[C@@H]3C[C@@H](C(=O)NC(C)C)C[C@H]32)cc1`, the Percent Effect was 25%.

Turning to `O=C(CN1CCN(c2ncccn2)[C@@H]2CS(=O)(=O)C[C@@H]21)N1CCCCC1`, the Percent Effect amounted to -8.22%. For `CCn1nc(C)c(CN(CCOC)C(=O)c2ccccc2N(C)C)c1C` the value was 21.7%. The result for `Cn1ccc(CS(=O)(=O)Cc2cccc(F)c2)cc1=O` reads 18.8%; that for `CN(CCCOc1ccccc1Cl)C(=O)CN1CCNC1=O`, 24.8%; that for `CCOCCN1CCc2cncnc2C1`, 32.3%.

As for `CCn1cc(CNc2ccc(F)c(F)c2)cn1`, the Percent Effect is 3.54%.

For the compound `c1ccc(-c2noc(CN3CCc4cncnc4C3)n2)nc1`, the Percent Effect was determined as 36%.

In the case of `CN(C)C(=O)CO[C@H]1CN(Cc2cccc(C#N)c2)[C@@H]2COC[C@H]12`, the Percent Effect was found to be -11.4%. In the case of `Cc1cc(NC(=O)CN2CCc3nn(C)c(=O)cc3C2)on1`, the Percent Effect was 56.7%. The result for `Cc1nnc(N2C[C@H](C(=O)NCC3CC3)[C@@H]3CCO[C@@H]3C2)s1` reads 2.91%.

Take `Cn1cc(C(=O)N2CC[C@@H]3[C@@H]2CCN3Cc2cccc(C#N)c2)cn1`: the Percent Effect turned out to be 3%. For the compound `Cc1cccc(CN2C[C@@H]3CN(C(=O)NC(C)C)C[C@@H]3C2=O)c1`, the Percent Effect came out at 12.3%. For `CN(C)CCN1CCO[C@@H]2CCN(C(=O)c3cccn3C)CC[C@H]21` the value was 52.8%. Turning to `CCCC(O)CNc1cncc(Br)c1` (centres undefined), the Percent Effect was 95.9%. On to `Cc1nc(-c2ccc(CC(=O)N3CCN(C(=O)C4CC4)CC3)cc2)cs1`, for which the Percent Effect worked out at 21.2%.

With `Cc1cccc(OCCNC(=O)CN2CCc3cncnc3C2)c1`, the Percent Effect is 20.2%.

For the compound `O=C(c1cc(=O)n(-c2ccccc2)[nH]1)N1CCOCC(O)C1` (centres undefined), the Percent Effect came to 6.2%. The result for `Cc1nc(N2CCCC2)nc2c1CCN(C(=O)C1CCC1)CC2` reads 51.3%. For `Cc1nccc(C2CN(Cc3ccc(-c4ccccc4C(=O)O)o3)C2)n1` the value was 12.7%; for `Nc1cc(-c2nccnc2N2CCCC2)c2cc[nH]c2n1`, 20.2%; for `COc1cccn(CC(=O)N2CCCC3(CCCO3)CC2)c1=O` (centres undefined), 101%. For `CCO[C@H]1CC[C@H]2[C@@H]1OCCN2C(=O)COc1ccccc1` the value was 19.1%; for `O=C(NCc1ccco1)[C@H]1CC[C@@H]2[C@@H](CCN2Cc2cccnc2)O1`, 23.3%; for `O=C1[C@@H]2CN(c3ncccc3Cl)C[C@]2(C(=O)O)CN1CC1CC1`, 3.28%.

On to `CC(CCc1ccccc1)NC(=O)CN1CCOCC1` (centres undefined), for which the Percent Effect was determined as 1.49%. Regarding `CCCn1nc2c(cc1=O)CN(Cc1cc(C)no1)CC2`, the Percent Effect was 69.7%. In the case of `CCCn1cc(NC(=O)c2ccncc2)ccc1=O`, the Percent Effect is 104%. With `O=C(c1ccccn1)N1C[C@@H]2CC[C@H](C1)N(C(=O)CCc1ccsc1)C2`, the Percent Effect worked out at 10.4%. The result for `CCCn1cc(NC(=O)c2ccc(S(=O)(=O)CC)cc2)ccc1=O` reads 114%; that for `COc1ccc(C(NCc2ccc(C#N)cc2)C2CC2)cc1` (centres undefined), 29.1%; that for `Cc1ccc(N2CC[C@H]3C[C@H](C(=O)NCc4ccco4)O[C@H]3C2)nn1`, 18.1%. As for `CNc1cc(C)nc(-c2cc(NC3CCNCC3)nc3[nH]ccc23)n1`, the Percent Effect is 32.6%. For `c1cc2nccc(CC3CCCN(Cc4c[nH]cn4)CC3)c2cn1` (centres undefined) the value was 24.7%. As for `O=C(NCC1CC1)[C@H]1C[C@H]2OCC[C@H]2N(Cc2ccoc2)C1`, the Percent Effect worked out at 10.5%. As to `CN1CCCN(C(=O)c2nc3c(s2)CCCN3CC2CC2)CC1`, the Percent Effect turned out to be 48%. For `Cn1ncc2c1NC(=O)CC2c1c(F)cccc1Cl` (centres undefined) the value was 20%. The result for `CN(CCCOc1ccccc1Cl)C(=O)CN1CCCCCC1=O` reads 21.2%; that for `CCC(C)NS(=O)(=O)c1ccc(/C=C\c2onc(C)c2NC(C)=O)cc1` (centres undefined), 5.48%; that for `CS(=O)(=O)CC(=O)N1C[C@@H]2COC[C@]2(c2nnc(C3CC3)o2)C1`, 15.1%. For `CN1CCCCC12CCN(c1nncs1)CC2` the value was 6.2%.

As for `Cc1n[nH]c(C)c1-c1c(C#N)c(N)nc2c1CCc1[nH]ccc1-2`, the Percent Effect amounted to 108%. The result for `O=C1CO[C@H]2CN(Cc3ccc(F)c(F)c3)C[C@H]2N1` reads 1.35%; that for `Cc1cccc2c1nc(COCC(=O)O)n2-c1ccc(N)nc1`, 1.67%. For `CC(=O)N1CC[C@H]2OCC[C@@H](C(=O)NCc3ccco3)[C@@H]2C1` the value was 10.1%; for `Cn1ccc2c(-c3cc(N4CCCCC4)ncn3)ccnc21`, 54.8%. For `CC(C(=O)N1CCc2ccccc2C1)N(C)Cc1cscn1` (centres undefined) the value was 3.9%; for `COc1cccc(SCCCn2cnc3c(N)ncnc32)c1`, 4.08%; for `O=C(c1ccccn1)N1CC[C@H]2C(=O)N(c3ccsc3)CCO[C@H]2C1`, 18%. Take `Cc1ccnc(N2C[C@@H]3CC[C@H](C2)N(CC2CCC2)C3=O)n1`: the Percent Effect stood at 34.4%. The result for `Cc1ccc(N2CCC3(CC2)COCCN(c2nccs2)C3)nn1` reads 58.5%; that for `CC(C)Cn1cncc1CNC(=O)c1cccc(CC2CCNCC2)c1`, 25.6%. The result for `CCn1nc2c(cc1=O)CN(CC(=O)Nc1cc(C)no1)CC2` reads 15.2%. For `CCCc1ccc(CN2CCN(C(=O)NCC)[C@H]3CS(=O)(=O)C[C@H]32)o1` the value was 13.2%. As to `NC(=O)CN1CCN(CC2CC2)c2ccccc21`, the Percent Effect is 56.2%. Take `CN(C)CCNC(=O)C1Cc2nc(-c3ccsc3)sc2N1CC1CC1` (centres undefined): the Percent Effect is 22.2%. The result for `COc1ccc(CNCC2CCN(c3ccccc3OC)C2)cc1O` (centres undefined) reads 16.1%. The result for `Cc1nccn1-c1cccc(C2CCCN(C3CCCCC3)C2)n1` (centres undefined) reads 55.6%. For `CCOc1ccc2nc(CN3CCOC(CN)C3)ccc2c1` (centres undefined) the value was 13.4%.

As for `CC(Nc1nc(-c2ccccc2)nc2c1CCNCC2)c1nccs1` (centres undefined), the Percent Effect was found to be 19.7%.

Regarding `COCCC(=O)N1C[C@H]2CCC[C@@]2(COC)C1`, the Percent Effect stood at 5.77%. The result for `Cc1cccnc1NC(=O)NCc1ccc(N2CCNC(=O)C2)cc1` reads 84.9%. The result for `CCC1CN(CC(=O)NCCN2CCCCC2)c2ccccc2S1` (centres undefined) reads 27.2%; that for `O=C(c1cccnc1)N1CCN2C[C@H](OCc3ccccc3)C[C@H]2C1`, 2%. For `Cc1nc(N2CCCC2)nc2c1CCN(C(=O)C1CCCC1)CC2` the value was 23.3%.

Consider `Cc1csc(CN2C[C@@H]3COC[C@]3(C(=O)NCc3ccco3)C2)n1`, for which the Percent Effect amounted to 7%. The result for `O=C1CCCC2=C1C(c1ccc(F)cc1F)Nc1nonc1N2` (centres undefined) reads 14.6%; that for `NC(=O)N1C[C@H](NC(=O)c2cscn2)[C@@H]2OCCC[C@@H]21`, 13.6%; that for `O=C(NCc1ccco1)[C@H]1CC[C@@H]2[C@@H](CCN2Cc2nccs2)O1`, 31.5%.
